Data as given in the supplement of paper PMC9023506.
Structures can show the parent of a compound that is named as a salt.

The compounds below were run on Danio rerio larvae (5 dpf) (assay: excitability to 1-s acoustic pulses, difference vs DMSO (percentage points (treated minus DMSO)); higher = more of the behaviour than the DMSO vehicle control). Details: 10 µM; exposure time: 3 h pre-incubation + 3 h imaging.
Experimental: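 5-dpf wild-type zebrafish larvae were imaged in 96-well plates. They were treated with 190 Tocris FDA-approved drugs at 10 µM (1 µl/ml DMSO) for 3 h before and 3 h during imaging at 28.5 °C, 48 larvae per drug. Automated image analysis gave % time moving and optomotor responses. Values are drug group mean minus DMSO vehicle mean (n=844), in percentage points, for 10 behaviours.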

SMILES | excitability to 1-s acoustic pulses
CN(C)C(=N)NC(=N)N [Metformin hydrochloride] | 4.58
CN(C)CCC[C@@]1(c2ccc(F)cc2)OCc2cc(C#N)ccc21 [Escitalopram oxalate] | 14.4
NC(=O)OCC(COC(N)=O)c1ccccc1 [Felbamate] | -4.78
CC1=Nc2ccc(Cl)cc2S(=O)(=O)N1 [Diazoxide] | 0.689
N#C[C@@H]1C[C@@H]2C[C@@H]2N1C(=O)[C@@H](N)C12CC3CC(CC(O)(C3)C1)C2 [Saxagliptin hydrochloride] | 2.82
O=C(O)c1cc(/N=N/c2ccc(S(=O)(=O)Nc3ccccn3)cc2)ccc1O [Sulfasalazine] | -0.736
O=C(NCC1CCCCN1)c1cc(OCC(F)(F)F)ccc1OCC(F)(F)F (stereo not given) [Flecainide acetate] | 5.58
OCCN(CCO)c1nc(N2CCCCC2)c2nc(N(CCO)CCO)nc(N3CCCCC3)c2n1 [Dipyridamole] | -3.05
Cc1nc(-c2ccc(OCC(C)C)c(C#N)c2)sc1C(=O)O [Febuxostat] | -0.372
CCOc1nc2cccc(C(=O)O)c2n1Cc1ccc(-c2ccccc2-c2nnn[nH]2)cc1 [Candesartan] | -3.51
CC#C[C@]1(O)CC[C@H]2[C@@H]3CCC4=CC(=O)CCC4=C3[C@@H](c3ccc(N(C)C)cc3)C[C@@]21C [Mifepristone] | 5.32
C[C@H]1O[C@H](O[C@H]2[C@H](O)[C@@H](O)[C@@H](O[C@H]3[C@H](O)[C@@H](O)C(O)O[C@@H]3CO)O[C@@H]2CO)[C@H](O)[C@@H](O)[C@@H]1N[C@H]1C=C(CO)[C@@H](O)[C@H](O)[C@H]1O (stereo not given in full) [Acarbose] | -4.01
O=C(O)CCCc1ccccc1 [Sodium 4-Phenylbutyrate] | 2.04
CN1CC(=O)N2[C@H](c3ccc4c(c3)OCO4)c3[nH]c4ccccc4c3C[C@@H]2C1=O [Tadalafil] | 4.84
Cn1nnc2c(C(N)=O)ncn2c1=O [Temozolomide] | -2.39
O=c1n(CCCN2CCN(c3cccc(Cl)c3)CC2)nc2ccccn12 [Trazodone hydrochloride] | 18.6
CCc1ccc(CCOc2ccc(CC3SC(=O)NC3=O)cc2)nc1 (stereo not given) [Pioglitazone hydrochloride] | 6.94
CCOc1nc2cccc(C(=O)O)c2n1Cc1ccc(-c2ccccc2-c2noc(=O)[nH]2)cc1 [Azilsartan] | -0.616
CC(C)OC(=O)C(C)(C)Oc1ccc(C(=O)c2ccc(Cl)cc2)cc1 [Fenofibrate] | 4.84
CCOC(=O)[C@H](CCc1ccccc1)N[C@@H](C)C(=O)N1[C@H](C(=O)O)C[C@@H]2CCC[C@@H]21 [Ramipril] | 4.17

SMILES | excitability to 1-s acoustic pulses
NS(=O)(=O)c1cc2c(cc1Cl)NC(C1CC3C=CC1C3)NS2(=O)=O (stereo not given) [Cyclothiazide] | 0.586
CCOc1cc(CC(=O)N[C@@H](CC(C)C)c2ccccc2N2CCCCC2)ccc1C(=O)O [Repaglinide] | 9.31
CCN(CC)CCNC(=O)c1c(C)[nH]c(/C=C2\C(=O)Nc3ccc(F)cc32)c1C [Sunitinib malate] | 14.4
CC(=O)Oc1cc2c(s1)CCN(C(C(=O)C1CC1)c1ccccc1F)C2 (stereo not given) [Prasugrel] | 5.57
CC/C(=C(\c1ccccc1)c1ccc(OCCN(C)C)cc1)c1ccccc1 [Tamoxifen citrate] | 4.58
COc1cc2nc(N3CCN(C(=O)c4ccco4)CC3)nc(N)c2cc1OC [Prazosin hydrochloride] | 13.5
OCCOCCN1CCN(C2=Nc3ccccc3Sc3ccccc32)CC1 [Quetiapine hemifumarate] | 9.86
C[C@H](Cc1cc2c(c(C(N)=O)c1)N(CCCO)CC2)NCCOc1ccccc1OCC(F)(F)F [Silodosin] | 21.7
CCC(C)(C)C(=O)O[C@H]1C[C@@H](C)C=C2C=C[C@H](C)[C@H](CC[C@@H]3C[C@@H](O)CC(=O)O3)[C@H]21 [Simvastatin] | 8.31
CN1CCC[C@@H]1Cc1c[nH]c2ccc(CCS(=O)(=O)c3ccccc3)cc12 [Eletriptan hydrobromide] | 3.9
CNC(=O)c1cc(Oc2ccc(NC(=O)Nc3ccc(Cl)c(C(F)(F)F)c3)cc2)ccn1 [Sorafenib] | 14.4
CC(C)(C)NC(=O)[C@@H]1C[C@@H]2CCCC[C@@H]2CN1C[C@@H](O)[C@H](Cc1ccccc1)NC(=O)[C@H](CC(N)=O)NC(=O)c1ccc2ccccc2n1 [Saquinavir mesylate] | 9.21
COc1cccc2c1C(=O)c1c(O)c3c(c(O)c1C2=O)C[C@@](O)(C(=O)CO)C[C@@H]3O[C@H]1C[C@H](N)[C@H](O)[C@H](C)O1 [Doxorubicin hydrochloride] | 13.8
CN1CCN2c3ncccc3Cc3ccccc3C2C1 (stereo not given) [Mirtazapine] | 0.878
O=C(O)C[C@H](O)C[C@H](O)/C=C/c1c(C2CC2)nc2ccccc2c1-c1ccc(F)cc1 [Pitavastatin calcium] | 0.628
C[C@]12CCC(=O)C=C1CC[C@@H]1[C@@H]2[C@@H](O)C[C@@]2(C)[C@H]1CC[C@]2(O)C(=O)CO [Hydrocortisone] | 1.67
Clc1ccc(COC(Cn2ccnc2)c2ccc(Cl)cc2Cl)c(Cl)c1 (stereo not given) [Miconazole nitrate] | -0.632
Cc1cc2c(s1)Nc1ccccc1N=C2N1CCN(C)CC1 [Olanzapine] | 3.32
COc1cc(N)c(Cl)cc1C(=O)NC1CCN(CCCOc2ccc(F)cc2)CC1OC (stereo not given) [Cisapride] | 16.4
C[C@@H](O[C@H]1OCCN(Cc2n[nH]c(=O)[nH]2)[C@H]1c1ccc(F)cc1)c1cc(C(F)(F)F)cc(C(F)(F)F)c1 [Aprepitant] | 8.09
